Records with an inconclusive call do not appear. Entries that show only a call come without a potency. Active and inactive are the calls of the source. Unless noted, calls come from the whole dose curve; as a rule, active = well fitted cell-killing curve with a large enough effect in the repeat runs; inconclusive = weak or mixed curves, or effect the other way; inactive = no such curve, though single readings can be large or run the other way.

The target of the first experiment is Vitamin D3 receptor (Homo sapiens) (UniProt P11473). Nature of the experiment: qHTS assay to identify small molecule antagonists of the vitamin D receptor (VDR) signaling pathway (AID 743223; active = well fitted inhibition curve with a large enough effect in the signal ratio in the repeat runs, not every such curve was filed as active; the % refers to the signal ratio). The conditions noted are these: VDR-UAS-bla HEK293T, beta-lactamase FRET ratio, 16 h; series mostly up to 61 µM. The procedure, abridged: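 After VDR-bla cells are plated and left 4 h at 37C, DMSO-dissolved compounds and 3 nM (final) calcitriol agonist are added. Incubation continues 16 h at 37C; FRET beta-lactamase substrate then develops 2 h at room temperature.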
Chain of Vitamin D3 receptor (Homo sapiens) (P11473 whole entry, looked up): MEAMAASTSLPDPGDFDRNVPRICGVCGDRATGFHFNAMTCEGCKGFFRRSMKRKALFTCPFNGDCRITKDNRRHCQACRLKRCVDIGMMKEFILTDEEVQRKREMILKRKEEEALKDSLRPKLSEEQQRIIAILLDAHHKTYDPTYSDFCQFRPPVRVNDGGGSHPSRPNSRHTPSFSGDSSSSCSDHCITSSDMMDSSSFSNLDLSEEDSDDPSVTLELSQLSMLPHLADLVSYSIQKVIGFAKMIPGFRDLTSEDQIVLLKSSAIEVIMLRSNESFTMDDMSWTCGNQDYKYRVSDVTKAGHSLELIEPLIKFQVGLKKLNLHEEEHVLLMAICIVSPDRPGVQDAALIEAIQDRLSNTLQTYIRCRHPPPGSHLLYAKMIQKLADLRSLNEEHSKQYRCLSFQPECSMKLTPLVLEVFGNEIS
`CC(=O)Oc1ccc2c(c1)CC[C@@H]1[C@@H]2CC[C@]2(C)[C@@H](O)CC[C@@H]12`: the outcome was inactive. Still for that read-out and setting: next, `CC(N)CN` (centres undefined): “inactive”; `C=CCNc1nc(NCC=C)nc(N2CCN(C(c3ccc(F)cc3)c3ccc(F)cc3)CC2)n1`: “inactive”. On the same count and under the same terms, in the case of `COCCOC` it was “inactive”; in that of `CCCc1c(OCCCOc2ccc(OCC(=O)O)cc2)ccc(C(C)=O)c1O`, “inactive”; in that of `CCCCCCCCCCCC[N+](C)(C)CC(=O)[O-]`, “inactive”. `Cc1occc1C(=O)Nc1ccc(C(=O)N2CCC(F)(F)/C(=C\C(=O)N3CCC(N4CCCCC4)CC3)c3ccccc32)cc1`: the result was inactive. Turning to `COC(OC)(C(=O)c1ccccc1)c1ccccc1`, the outcome was inactive. The same measure, in the same setting: in the case of `CC(C)C(OC(=O)c1ccccc1)C(C)(C)COC(=O)c1ccccc1` (centres undefined) it was “inactive”; in that of `O=C(Nc1ccc([N+](=O)[O-])cc1)Nc1ccc([N+](=O)[O-])cc1`, “inactive”. Turning to `CC(C)(CCl)c1ccccc1`, the result was inactive.

In the case of `CC[C@@H]([C@H](C)O)n1ncn(-c2ccc(N3CCN(c4ccc(OC[C@@H]5CO[C@@](Cn6cncn6)(c6ccc(F)cc6F)C5)cc4)CC3)cc2)c1=O`, the result was inactive. For `CC(C)c1nnc2ccc(-c3ocnc3-c3cc(F)ccc3F)cn12`, the outcome was inactive. Same read-out and setting: in the case of `CCCCCCCCCCOS(=O)(=O)O` it was “inactive”. The same measure, in the same setting: in the case of `OCC1CC=CCC1` (centres undefined) it was “inactive”; in that of `CCCCCCOC(=O)C(C)C`, “inactive”.

Test system in the next experiment: not listed separately
Briefly: qHTS assay to identify small molecule agonists of the vitamin D receptor (VDR) signaling pathway - cell viability counter screen (AID 743224). Note: nearly all actives have a fitted effect of over 50% in size. Note: potency is the fitted concentration of half-maximal effect. The conditions noted are these: VDR-bla HEK293T viability, CellTiter-Glo luminescence, 16 h; series mostly up to 62.6 µM. The procedure, abridged:
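Plated VDR-bla cells (4 h, 37C) received compound, incubated 16 h, then LiveBLAzer substrate 2 h RT; CellTiter-Glo added afterwards, luminescence read at 30 min.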
As to `CC(=O)Oc1ccc2c(c1)CC[C@@H]1[C@@H]2CC[C@]2(C)[C@@H](O)CC[C@@H]12`, the Potency entry is “inactive”. Still for that read-out and setting: in the case of `CC(N)CN` (centres undefined) it was “inactive”; in that of `COc1cc2ncnc(Nc3ccc(F)c(Cl)c3)c2cc1OCCCN1CCOCC1`, “inactive”; in that of `Cc1cc(OI)c(C(C)C)cc1-c1cc(C(C)C)c(OI)cc1C`, “inactive”. Same read-out and setting: next, `CCc1nn(CCCN2CCN(c3cccc(Cl)c3)CC2)c(=O)n1CCOc1ccccc1`: “inactive”. Consider `CCN(Cc1cccc(S(=O)(=O)O)c1)c1ccc(C(=C2C=CC(=[N+](CC)Cc3cccc(S(=O)(=O)[O-])c3)C=C2)c2ccccc2)cc1`, for which the Potency entry is “inactive”. In the case of `O=C(CCCN1CCN(c2ccc(F)cc2)CC1)NC1c2ccccc2CSc2ccccc21` (centres undefined), the Potency is 13.3 µM (active). As to `C=CCNc1nc(NCC=C)nc(N2CCN(C(c3ccc(F)cc3)c3ccc(F)cc3)CC2)n1`, the Potency result was “inactive”. Same read-out and setting: next, `CC(C)CCCC(=O)O`: “inactive”; `COCCOC`: “inactive”. On the same count and under the same terms, in the case of `CC1C2CC(CC2C2CCCC(O)C2)C1(C)C` (centres undefined) it was 49 µM (active); in that of `O=C(CS)OCCOC(=O)CS`, “inactive”; in that of `CCCc1c(OCCCOc2ccc(OCC(=O)O)cc2)ccc(C(C)=O)c1O`, “inactive”. Same read-out and setting: next, `Cc1occc1C(=O)Nc1ccc(C(=O)N2CCC(F)(F)/C(=C\C(=O)N3CCC(N4CCCCC4)CC3)c3ccccc32)cc1`: “inactive”; `O=C1OCCN1/N=C/c1ccc([N+](=O)[O-])o1`: “inactive”; `COC(OC)(C(=O)c1ccccc1)c1ccccc1`: “inactive”.

Regarding `CO/N=C1\CN(c2nc3c(cc2F)c(=O)c(C(=O)O)cn3C2CC2)CC1CN` (centres undefined), the Potency entry is “inactive”. Still for that read-out and setting: next, `CC[C@@H]([C@H](C)O)n1ncn(-c2ccc(N3CCN(c4ccc(OC[C@@H]5CO[C@@](Cn6cncn6)(c6ccc(F)cc6F)C5)cc4)CC3)cc2)c1=O`: “inactive”. On the same count and under the same terms, next, `Cc1ccc(S)cc1`: “inactive”; `CCCOCCOCCO`: “inactive”; `CC(C)c1nnc2ccc(-c3ocnc3-c3cc(F)ccc3F)cn12`: “inactive”.

Take `CC(C)(C)CC(C)(C)c1ccc(OCCO)cc1`: the Potency was 38.7 µM (active). Same read-out and setting: next, `O=C(CCCCCCC(=O)Nc1ccccc1)NO`: “inactive”.

Consider `O=C(c1ccc(O)cc1)c1ccc(Cl)cc1`, for which the Potency result was “inactive”.

On to `CC(C)(O)c1ccccc1CC[C@@H](SCC1(CC(=O)O)CC1)c1cccc(/C=C/c2ccc3ccc(Cl)cc3n2)c1`, for which the Potency result is “inactive”. For `NC(=O)Cn1c(=O)cc(CCN2CCN(c3nccc4sccc34)CC2)c2ccc(F)cc21`, the Potency entry is “inactive”. Same read-out and setting: in the case of `O=Cc1c(Cl)cccc1Cl` it was “inactive”; in that of `CC#N`, “inactive”. On the same count and under the same terms, in the case of `CCCCCCCCCCOS(=O)(=O)O` it was “inactive”. On the same count and under the same terms, next, `NC(=O)N(O)[C@@H]1COc2cc(OCc3ccccc3)ccc21`: “inactive”; `OCC1CC=CCC1` (centres undefined): “inactive”. For `C[Si](NC1CCCCC1)(NC1CCCCC1)NC1CCCCC1`, the Potency result was “inactive”.

For `CCCCCCOC(=O)C(C)C`, the Potency entry was “inactive”.

(Values after PubChem BioAssay (Tox21).)
